Laboratory results reported in PubChem BioAssay.
Several values for one entry are separate records, joined by “and”; a condition that tells them apart may be missing. Identical values can stand only once. Activity calls are given as the source filed them.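 Rule for the calls, unless noted: active = inhibition at or above 50% relative to wild type and mutant plate controls; inactive = inhibition below 50%.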

Tests used:
[1] = inhibitors of TNFa-induced NFkB p65 translocation, primary screen, imaging, HUVEC, MLSMR starter and 10KST1 sets (AID 438;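 active = inhibition above 20% together with a positive visual image hit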;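 note: compound added about 3h40 before a 20 min TNFalpha stimulation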;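 for inhibition: signal is the nuclear over cytoplasmic p65 intensity ratio per well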); settings: HUVEC TNFa-induced p65 nuclear translocation; cell count: measured here: nuclei count (cytotoxicity indicator), at 2.08 µM; inhibition: at 2 µM, stronger effect = higher value, 0% TNFa-plus-vehicle, 100% no-TNFa wells
[2] = inhibitors of mutant huntingtin aggregation, primary screen, imaging, exon1htt(103Q)mCFP cells, high-content imaging (AID 483;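 active = visual image review flags a hit and inhibition of aggregation exceeds 20%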;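 note: compound exposure lasted 3 days before fixation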;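 for nuclei count: percent of the per-plate median nuclei count of sample wells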); settings: exon1htt(103Q)mCFP cell line, aggregate imaging, at 2 µM; inhibition of aggregation: stronger effect = higher value; nuclei count: measured here: cell count, toxicity
[3] = inhibitors of E-selectin induction by TNFa, primary screen, imaging, HUVEC, immunofluorescence, MLSMR starter and 10KST1 sets (AID 487;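 active = visually confirmed hit in the image check and inhibition above 20%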;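 for inhibition: signal is fraction of cell area covered by stained E-selectin grains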;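 for nuclei count: 100% = median nuclei count of all wells on the same plate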); settings: HUVEC TNFalpha-induced E-selectin immunofluorescence imaging, at 2 µM; inhibition: stronger effect = higher value; nuclei count: measured here: cell number, toxicity
[4] = DUSP6 inhibitors restoring Erk phosphorylation by chemical complementation, primary imaging in DUSP6-transfected HeLa (AID 609;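 active = compounds giving at least 50% inhibition in the cell-based MKP-3 phosphatase rescue imaging test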;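 for inhibition: phospho-Erk level distribution per well compared with pooled transfected vehicle control wells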); settings: HeLa MKP-3 transfected, phospho-Erk imaging KS statistic, at 10 µM, cells stimulated with TPA for 15 min
[5] = molecular target: Dual specificity protein phosphatase 6 (Homo sapiens) (UniProt Q16828); assay: as above; settings: HeLa MKP-3 transfected, phospho-Erk imaging KS statistic; at 10 µM; stronger effect = higher value; cells stimulated with TPA for 15 min
Sequence of Dual specificity protein phosphatase 6 (Homo sapiens) (Q16828 whole entry, looked up): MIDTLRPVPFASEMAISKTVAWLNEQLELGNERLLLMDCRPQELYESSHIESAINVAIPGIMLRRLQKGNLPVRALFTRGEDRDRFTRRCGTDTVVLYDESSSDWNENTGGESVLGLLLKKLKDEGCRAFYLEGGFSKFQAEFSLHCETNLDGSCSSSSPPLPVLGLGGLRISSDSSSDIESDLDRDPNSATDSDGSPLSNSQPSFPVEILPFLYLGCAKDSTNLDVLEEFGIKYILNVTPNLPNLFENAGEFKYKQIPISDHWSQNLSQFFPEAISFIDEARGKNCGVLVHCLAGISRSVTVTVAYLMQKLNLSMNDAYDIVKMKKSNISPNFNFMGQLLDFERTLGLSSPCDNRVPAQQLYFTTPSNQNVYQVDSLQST

[6] = molecular target: Voltage-gated potassium channel subunit beta-2 (Rattus norvegicus) (UniProt P62483); assay: KvBeta enzyme negative modulators, primary screen, biochemical, NADPH fluorescence (AID 622;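 active = fluorescence slope higher than the sample average by over 3 SD, cut at about -0.22 in these data, passing the limit was not always enough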;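 note: slope of raw intensity against log time taken from 70 to 1610 s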); settings: recombinant KvBeta, 4-cyanobenzaldehyde reduction, at 10 µM, stronger effect = higher value
Sequence of Voltage-gated potassium channel subunit beta-2 (Rattus norvegicus) (P62483 whole entry, looked up): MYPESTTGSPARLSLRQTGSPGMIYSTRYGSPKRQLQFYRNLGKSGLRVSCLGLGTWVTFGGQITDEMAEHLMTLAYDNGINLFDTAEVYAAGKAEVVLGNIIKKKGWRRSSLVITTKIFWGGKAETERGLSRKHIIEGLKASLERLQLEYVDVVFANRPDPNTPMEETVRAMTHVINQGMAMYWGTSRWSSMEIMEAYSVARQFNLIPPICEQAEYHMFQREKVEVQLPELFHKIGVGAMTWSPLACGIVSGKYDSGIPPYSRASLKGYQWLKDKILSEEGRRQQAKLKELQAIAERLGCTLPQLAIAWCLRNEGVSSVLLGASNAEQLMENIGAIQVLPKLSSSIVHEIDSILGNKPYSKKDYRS

[7] = molecular target: Voltage-gated potassium channel subunit beta-2 (Rattus norvegicus) (UniProt P62483); assay: KvBeta positive modulators, primary screen, biochemical, NADPH fluorescence (AID 623;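 active = NADPH fluorescence slope more negative than the mean of all samples by about 3 SD, 99.7% confidence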;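 note: fluorescence intensity change per second fitted from 20 to 320 s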); settings: Recombinant KvBeta, NADPH fluorescence decrease slope, 10 min; at 10 µM; stronger effect = lower value
[8] = molecular target: Alpha-2C adrenergic receptor (Homo sapiens) (UniProt P18825); assay: modulators of alpha2C/GIRK thallium flux, primary screen, cell-based, HEK293 alpha2C/GIRK1/2 (AID 624;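 active = fluorescence slope after compound addition differing from the mean of all screened samples at 99.7% confidence, in either direction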;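 note: slope of fluorescence ratio to pre-addition baseline per second over 15 to 24 s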); settings: thallium flux BTC fluorescence, at 10 µM, actives lie on both sides
Sequence of Alpha-2C adrenergic receptor (Homo sapiens) (P18825 whole entry, looked up): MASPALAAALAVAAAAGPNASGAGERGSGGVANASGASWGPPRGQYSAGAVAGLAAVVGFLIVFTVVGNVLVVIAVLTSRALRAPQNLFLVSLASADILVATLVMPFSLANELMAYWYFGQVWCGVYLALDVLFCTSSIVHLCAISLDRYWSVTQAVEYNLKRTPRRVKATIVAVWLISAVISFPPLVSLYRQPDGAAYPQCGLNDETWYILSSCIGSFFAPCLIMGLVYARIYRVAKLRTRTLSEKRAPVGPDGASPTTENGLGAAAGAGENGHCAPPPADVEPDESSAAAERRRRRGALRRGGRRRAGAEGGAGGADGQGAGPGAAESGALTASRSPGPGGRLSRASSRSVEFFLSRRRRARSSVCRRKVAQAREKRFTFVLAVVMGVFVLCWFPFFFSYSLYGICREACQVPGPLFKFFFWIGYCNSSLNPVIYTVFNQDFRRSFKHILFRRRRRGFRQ

[9] = molecular target: Muscarinic acetylcholine receptor M4 (Homo sapiens) (UniProt P08173); assay: compounds altering M4/GIRK thallium flux, either direction, primary screen, M4 allosteric agonist project, cell-based, HEK293 M4/GIRK, BTC-AM (AID 625;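 active = fluorescence slope after compound addition differing from the mean of all tested samples at 99.7% confidence, mostly higher but some lower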;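 note: thallium influx through GIRK channels coupled to M4 in HEK293 cells with BTC-AM dye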); settings: at 10 µM, actives lie on both sides
Sequence of Muscarinic acetylcholine receptor M4 (Homo sapiens) (P08173 whole entry, looked up): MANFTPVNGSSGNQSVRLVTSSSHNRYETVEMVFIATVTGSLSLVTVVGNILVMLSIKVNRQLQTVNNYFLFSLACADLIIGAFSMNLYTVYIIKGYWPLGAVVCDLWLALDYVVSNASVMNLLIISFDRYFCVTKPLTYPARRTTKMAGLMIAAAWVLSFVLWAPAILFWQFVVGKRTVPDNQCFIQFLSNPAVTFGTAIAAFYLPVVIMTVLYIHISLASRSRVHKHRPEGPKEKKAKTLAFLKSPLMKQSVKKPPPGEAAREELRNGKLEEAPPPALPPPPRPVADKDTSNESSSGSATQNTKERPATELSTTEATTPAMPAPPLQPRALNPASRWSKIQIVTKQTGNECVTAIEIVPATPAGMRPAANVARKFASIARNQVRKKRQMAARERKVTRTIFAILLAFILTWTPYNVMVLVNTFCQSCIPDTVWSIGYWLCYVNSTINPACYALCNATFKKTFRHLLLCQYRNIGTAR

[10] = inhibitors of larval lipid processing in zebrafish, primary screen, whole organism, PED6 fluorescence, gall bladder and intestine (AID 686;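 active = a full or partial loss of lipid-probe fluorescence in the fish gall bladder, intestine or both, judged by eye; inactive = no fluorescence loss, or compound toxic to the fish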;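 note: larvae 5 to 7 days old with five fish per well; signal comes from phospholipase A2 cleavage of quenched PED6 carried via bile; overnight exposure to compound and PED6 before scoring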); settings: Zebrafish larvae PED6 lipid processing, fluorescence scoring; screened at 20 µM (by protocol)
[11] = inhibitors of Chlamydomonas gravitaxis, primary screen, whole organism, Chlamydomonas reinhardtii, WT vs cilia-less mutant, absorbance, 96-well (AID 463189); settings: OD600 absorbance, 2 days, at 10 µM, stronger effect = higher value;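 note: 0% = wild type cc124 cells in DMSO and 100% = ciliumless bld1 mutant cells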
[12] = inhibitors of Sendai virus-induced IRF3 signaling, primary screen, TLR/RLR signaling modifier project, cell-based, Sendai virus stimulus, luciferase, 10K MLSCN set (AID 602276;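 active = inhibition at or above 50% at 10 µM; inactive = inhibition below 50%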;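 note: firefly luciferase from ISG56 promoter only with Renilla not read in this screen; 0% = Sendai virus plus DMSO and 100% = medium plus DMSO without virus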); settings: HEK293 RL24 IRF3 luciferase reporter, at 10 µM, stronger effect = higher value
[13] = inhibitors of poly I:C-induced TLR3 signaling, primary screen, cell-based, poly I:C stimulus, luciferase, 10K MLSCN set (AID 602277;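 active = inhibition of the reporter signal at or above 50%; inactive = inhibition below 50%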); settings: HEK293-TLR3 RL24 IRF3 luciferase reporter, at 10 µM, stronger effect = higher value
[14] = measured here: cell density z-score
[15] = measured here: nuclear c-Myc green intensity z-score
[16] = measured here: nuclear pErk red intensity z-score, stronger effect = higher value

Compound: O=C(O)CC1Sc2nc3ccccc3n2C1=O (stereo not drawn)
- cell count [1]: 532
- inhibition [1]: -9% (inactive)
- inhibition of aggregation [2]: -11.5% (inactive)
- nuclei count [2]: 89%
- inhibition [3]: -22.4% (inactive)
- nuclei count [3]: 116%
- z-score [4, 14]: -0.312
- z-score [4, 15]: -0.637
- z-score [4, 16]: -0.43
- inhibition [5]: 15.9% (inactive)
- fluorescence slope [6]: -0.49 (inactive)
- NADPH fluorescence slope [7]: -1.3e-05 (inactive)
- slope [8]: 0.00572 (inactive)
- fluorescence slope [9]: 0.00487 (inactive)
- outcome [10]: inactive
- inhibition [11]: 27.7% (inactive)
- inhibition [12]: 13.8% (inactive)
- inhibition [13]: 12.9% (inactive)

Compound: Cc1ccc(NC(=O)CSC2=C(C#N)C(c3ccc4c(c3)OCO4)CC(=O)N2)cc1C (stereo not drawn)
- cell count [1]: 636
- inhibition [1]: 1.6% (inactive)
- inhibition of aggregation [2]: -10.3% (inactive)
- nuclei count [2]: 122%
- inhibition [3]: -11.7% (inactive)
- nuclei count [3]: 122%
- z-score [4, 14]: 0.402
- z-score [4, 15]: 0.339
- z-score [4, 16]: -0.3
- inhibition [5]: 6.51% (inactive)
- fluorescence slope [6]: -0.486 (inactive)
- NADPH fluorescence slope [7]: -2.7e-05 (inactive)
- slope [8]: 0.00695 (inactive)
- fluorescence slope [9]: 0.00748 (inactive)
- outcome [10]: inactive
- inhibition [11]: 25.6% (inactive)
- inhibition [12]: -18.5% (inactive)
- inhibition [13]: -9.47% (inactive)

Compound: CCN(CC)CCOC(=O)C1(c2ccc(OC)c(OC)c2)CCCC1
- cell count [1]: 540
- inhibition [1]: -5.7% (inactive)
- inhibition of aggregation [2]: -1% (inactive)
- nuclei count [2]: 96.9%
- inhibition [3]: -29.5% (inactive)
- nuclei count [3]: 96.9%
- z-score [4, 14]: -0.552
- z-score [4, 15]: -0.514
- z-score [4, 16]: -0.16
- inhibition [5]: -13.3% (inactive)
- fluorescence slope [6]: -0.513 (inactive)
- NADPH fluorescence slope [7]: -1.5e-05 (inactive)
- slope [8]: 0.00483 (inactive)
- fluorescence slope [9]: 0.00575 (inactive)
- outcome [10]: inactive
- inhibition [11]: 0.789% (inactive)
- inhibition [12]: 13.2% (inactive)
- inhibition [13]: 21% (inactive)

Compound: CC1(C2(O)CC(c3ccccc3)ON2)CCCCC1 (stereo not drawn)
- cell count [1]: 623
- inhibition [1]: 1.7% (inactive)
- inhibition of aggregation [2]: 41.9% (inactive)
- nuclei count [2]: 65.3%
- inhibition [3]: -10.4% (inactive)
- nuclei count [3]: 105%
- z-score [4, 14]: -1.89
- z-score [4, 15]: -1.27
- z-score [4, 16]: 0.343
- inhibition [5]: -6.06% (inactive)
- fluorescence slope [6]: -0.516 (inactive)
- NADPH fluorescence slope [7]: -7.6e-05 (inactive)
- slope [8]: 0.0054 (inactive)
- fluorescence slope [9]: 0.00556 (inactive)
- outcome [10]: inactive
- inhibition [11]: 9.38% (inactive)
- inhibition [12]: 2.61% (inactive)
- inhibition [13]: 4.59% (inactive)

Compound: CCCC1Cc2c(sc3ncnc(N)c23)CO1 (stereo not drawn)
- cell count [1]: 492
- inhibition [1]: -5.3% (inactive)
- inhibition of aggregation [2]: -8% (inactive)
- nuclei count [2]: 80.5%
- inhibition [3]: -49.3% (inactive)
- nuclei count [3]: 139%
- z-score [4, 14]: -0.574
- z-score [4, 15]: -0.569
- z-score [4, 16]: 0.241
- inhibition [5]: -1.98% (inactive)
- fluorescence slope [6]: -0.411 (inactive)
- NADPH fluorescence slope [7]: -4.2e-05 (inactive)
- slope [8]: 0.00633 (inactive)
- fluorescence slope [9]: 0.00429 (inactive)
- outcome [10]: inactive
- inhibition [11]: 1.24% (inactive)
- inhibition [12]: -2.55% (inactive)
- inhibition [13]: 5.36% (inactive)

Compound: CN1CCN2c3ccccc3Cc3ccccc3C2C1 (stereo not drawn)
- cell count [1]: 620
- inhibition [1]: 1.5% (inactive)
- inhibition of aggregation [2]: 11.1% (inactive)
- nuclei count [2]: 113%
- inhibition [3]: -52% (inactive)
- nuclei count [3]: 117%
- z-score [4, 14]: -0.186
- z-score [4, 15]: -0.363
- z-score [4, 16]: -0.896
- inhibition [5]: 19.2% (inactive)
- fluorescence slope [6]: -0.574 (inactive)
- NADPH fluorescence slope [7]: -3.8e-05 (inactive)
- slope [8]: 0.0196 (active)
- fluorescence slope [9]: 0.0128 (active)
- outcome [10]: inactive
- inhibition [11]: 15.2% (inactive) and 10.4% (inactive)
- inhibition [12]: 12.6% (inactive)
- inhibition [13]: 45.7% (inactive)
